# From PubChem BioAssay AID463173 (ICCB-Longwood Screening Facility, Harvard Medical School, 2010)
# Among all 52,000 compounds or so, about 1,700 (3.3%) were called active. The sample holds actives, similar compounds and a random draw of the others, so the mix is not that of the screen. Cut-off read from the data, not from the text of the source: active = survival mostly below about 52% (no sharp cut-off); inactive = mostly above about 56%.
# Test system: Wild type
# Test: S. aureus survival, RN4220 and DeltatarO strains – OD600, teichoic acid synthesis inhibitors, primary screen (AID 463173)
# Details: S. aureus RN4220 wild type/DeltatarO growth, OD600, 18 h, stronger effect = lower value, screened at 18.75 µg/mL (by protocol)
row,SMILES,survival
1,COc1ccc(CC(=O)NCC(c2ccc(N(C)C)cc2)N2CCOCC2)cc1 (stereo not given),81% (inactive)
2,CCOc1ccc(NC(=O)c2oc3ccccc3c2NC(=O)C(C)Oc2ccccc2)cc1 (stereo not given),94% (inactive)
3,Cc1[nH]c(=O)[nH]c(=O)c1CSCC(=O)O,108% (inactive)
4,COC(=O)c1c(NC(=O)/C(C#N)=C/c2ccccc2)sc2c1C(C(=O)OC)CC2 (stereo not given),82% (inactive)
5,O=C(Nc1cc(-c2nc3ccccc3o2)ccc1Cl)c1sc2c([N+](=O)[O-])cccc2c1Cl,96% (inactive)
6,CCN(CCCNC(=O)CN1N=C(c2ccc(C)cc2)CCC1=O)c1ccccc1,-2% (active)
7,O=C(c1ccccc1)N1CCCC(c2nc3c(nnn3Cc3ccc(F)cc3F)c(=O)[nH]2)C1 (stereo not given),104% (inactive)
8,COc1ccc(CNC(=O)c2cnc3cc(C)ccn3c2=O)cc1,85% (inactive)
9,CC(C)CCNC(=O)CN1C(=O)CCn2nc(-c3cn(C)c4ccccc34)cc21,87% (inactive)
10,COc1ccc(CC(=O)Nc2ccc(-c3nc4ccccc4s3)c(C)c2)cc1,69% (inactive)
11,Cc1ccccc1Nc1c(-c2ccccc2)nc2cccc(C)n12,73% (inactive)
12,CCCOC(=O)c1cccc(Nc2nc(C(=O)OCC)nc3ccccc23)c1,44% (inactive)
13,COc1ccc(CNc2nc3c(-c4ccccc4)nnn3c3ccccc23)cc1,90% (inactive)
14,CCc1ccc(-n2nc3cc(C)c(NC(=O)c4cc(OC)cc(OC)c4)cc3n2)cc1,69% (inactive)
15,O=C(NCC1CCCO1)c1ccc(NC(=O)c2ncn[nH]2)cc1 (stereo not given),98% (inactive)
16,Cc1ccc2oc(=O)n(CCNC(=O)Nc3ccc(C)c(F)c3)c2c1,108% (inactive)
17,CC1Cc2ccccc2N1C(=O)c1cc2n(n1)C(C(F)(F)F)CC(c1ccco1)N2 (stereo not given),110% (inactive)
18,CN1CCN(C(=O)C(=O)Nc2c3c(nn2-c2ccc(F)cc2)CSC3)CC1,81% (inactive)
19,Cc1ccc(-c2nn(CC(=O)NC3CCCCC3)c3c2cnc2ccc(F)cc23)cc1C,-3% (active)
20,Cc1ccc(Nc2c(-c3ccsc3)nc3c(C)cccn23)cc1,-3% (active)
21,CCN(CC)c1ccc(C(=O)N2CCC(c3ccncc3)CC2)cc1,85% (inactive)
22,O=C(CSc1n[nH]c(-c2ccccc2)n1)NCCCc1ccccc1,69% (inactive)
23,CCOC(=O)c1c(Oc2ccc(OC)cc2)nnc(-c2ccccc2)c1-c1ccccc1,91% (inactive)
24,Cc1cccc(Cn2c(Cc3ccccc3)nc3ccccc32)c1,29% (active)

row,SMILES,survival
1,COc1cccc(COC(=O)c2nn(-c3ccccc3)nc2N)c1,24% (inactive)
2,CCOc1ccc(-n2c(=O)c3c(C)c(C(=O)N(C)C)sc3n(Cc3cc(C)ccc3C)c2=O)cc1,-3% (active)
3,CCCCCSc1nc2sc3c(c2c(=O)n1-c1ccccc1)CCN(C(C)=O)C3,58% (inactive)
4,Cc1ccc(NC(=O)C(=O)NCC(c2ccc3c(c2)OCO3)N2CCOCC2)cc1C (stereo not given),45% (inactive)
5,O=c1n(Cc2cccc(F)c2)c2ccccc2c2nc(-c3ccccc3)nn12,34% (inactive)
6,COc1cc(NC(=O)c2c(C)nn(-c3ccc(F)cc3)c2-n2cccc2)cc(OC)c1,70% (inactive)
7,COc1cc2nc(SCc3ccc(Cl)cc3)n3nc(CCn4nc(C)cc4C)nc3c2cc1OC,71% (inactive)
8,COc1ccc(-c2[nH]ncc2C(=O)NCc2cccc(F)c2)cc1,78% (inactive)
9,Cc1oc2ncnc(N3CCCCC3)c2c1C(=O)NCC1CCN(Cc2ccc(F)cc2)CC1,90% (inactive)
10,O=C(CCSCc1cccc(Cl)c1)N1CCN(c2ccc(Cl)cc2)CC1,80% (inactive)
11,Cc1ccc(CN2C(=O)CN(C3CCCCCC3)C(=O)C2c2ccc(F)cc2)cc1 (stereo not given),1% (active)
12,COC(=O)c1c(NC(=O)COc2ccc(C)cc2Br)sc2c1CCCC2,44% (inactive)
13,COc1cc(C2c3c(-c4cc(C)ccc4O)n[nH]c3C(=O)N2Cc2ccco2)cc(OC)c1OC (stereo not given),73% (inactive)
14,O=C(NCCCN1CCN(c2ccccc2F)CC1)c1nnc(Cc2ccc(Cl)cc2Cl)o1,77% (inactive)
15,O=C(Nc1ccc(C(F)(F)F)cc1)C(Cc1ccccc1)n1cccc1 (stereo not given),-2% (active)
16,CC(=O)NCCNc1nc2c(-c3ccc(C)cc3)nnn2c2ccccc12,82% (inactive)
17,CCCN(C(=O)C(C)C)c1nnc(-c2cc(OC)c(OC)c(OC)c2)s1,120% (inactive)
18,COc1ccc(-c2cc(C(F)(F)F)nc(SCC(=O)N3CCC(C)CC3)n2)cc1,55% (inactive)
19,NC(=O)CSc1ncc2c(n1)-c1ccccc1N(Cc1ccccc1)S2(=O)=O,69% (inactive)
20,CCOC(=O)c1cccc(NC(c2nnc(-c3ccccc3)o2)c2ccccc2F)c1 (stereo not given),87% (inactive)
21,CCOC(=O)CNC(=O)N1CCN(S(=O)(=O)c2ccc3c(ccn3C)c2)CC1,0% (active)
22,Cc1cc(C(F)(F)F)nn1-c1nc(-c2ccccc2)cc(C(F)(F)F)n1,13% (active)
23,OCCN(CCO)c1ncnc2c1cnn2-c1ccc(F)cc1,1% (active)
24,Cc1ccc(-n2ncc(C(=O)Nc3ccc4c(c3)OCCO4)c2C2CCN(C(=O)OC(C)(C)C)CC2)cc1C,82% (inactive)

row,SMILES,survival
1,Cc1cccc(OCCCCn2c(C3CC(=O)N(c4ccccc4Cl)C3)nc3ccccc32)c1 (stereo not given),17% (active)
2,COC(=O)c1cnc(N2CCN(c3ccccc3F)CC2)c2ccccc12,93% (inactive)
3,Cc1ccc2[nH]cc(C(c3ccccc3)c3ccc(Cl)s3)c2c1 (stereo not given),18% (inactive)
4,COc1ccc(CNCCC(c2ccccc2)c2ccc3c(c2)OCO3)cc1 (stereo not given),3% (active)
5,CCCN1CCN(CCCNC(=O)c2ccc3c(c2)sc2nc(-c4ccc(C)cc4)cn23)CC1,20% (inactive)
6,CC(=O)N1CCc2c(sc3c2c(=O)n(Cc2ccccc2)c(=O)n3Cc2ccccc2Cl)C1,98% (inactive)
7,CCOc1ccccc1NC(=O)CC(c1ccc(F)cc1)N1Cc2ccccc2C1=O (stereo not given),80% (inactive)
8,O=C(CSc1ncc2c(n1)-c1ccccc1N(Cc1ccc(F)cc1)S2(=O)=O)NCc1ccccc1,76% (inactive)
9,Cc1ccc(NCC(=O)N=Nc2c(O)[nH]c3ccccc23)cc1,114% (inactive)
10,Cc1cccc2c1-c1sc(C(=O)N(C)c3cccc(Cl)c3)cc1CO2,0% (active)
11,Cc1ccc(-c2nc(CS(=O)(=O)CC(=O)N3CCN(c4cccc(C)c4C)CC3)c(C)o2)cc1,129% (inactive)
12,N#Cc1cc[n+](CC(=O)c2cccs2)cc1,102% (inactive)
13,Cc1ccc(N2CCN(Cc3nnc(-c4ccccc4F)o3)CC2)c(C)c1,15% (active)
14,Nc1cccc(-c2cn3ccsc3n2)c1,55% (inactive)
15,NC(=O)CC(c1ccccc1)c1ccc2c(c1)OCO2 (stereo not given),117% (inactive)
16,Cc1cc(C)c2c(c1)NC(=O)C2(O)c1c[nH]c2ccccc12 (stereo not given),97% (inactive)
17,Cc1ccc(-n2nc(C(=O)N3CCN(c4cc(C)ccc4C)CC3)c3c4ccccc4n(C)c3c2=O)cc1,79% (inactive)
18,CC1CCCN(Cc2c(O)ccc3c(=O)c(-c4ccc(Cl)cc4)c(C(F)(F)F)oc23)C1 (stereo not given),71% (inactive)
19,CCOC(=O)c1cnc2c(C)cc(C)cc2c1NCCN1CCOCC1,53% (inactive)
20,COc1ccccc1CNc1nc2ccccc2c2nc(-c3cccnc3)nn12,67% (inactive)
21,Cc1nn(C(C)(C)C)c(OC(=O)c2c(F)cccc2F)c1Sc1ccccc1,117% (inactive)
22,COc1cc(NC(=O)CN(C)S(=O)(=O)c2ccc3c(c2)CCCC(=O)N3)cc(OC)c1OC,81% (inactive)
23,CCCCOc1ccc(Cn2c(=O)oc3ccc(C)cc32)cc1OC,49% (inactive)
24,FC(F)(F)c1cccc(Nc2nc3nonc3nc2Nc2ccc(Cl)cc2)c1,-3% (active)

row,SMILES,survival
1,CCn1ccc2cc(S(=O)(=O)N3CCC(C(=O)NCc4ccc(OC(C)C)cc4)CC3)ccc21,69% (inactive)
2,COc1ccc(-c2nc3ccccc3o2)cc1NC(=O)c1ccc(-c2ccc(Br)cc2)o1,73% (inactive)
3,Cc1cccc(N2CCN(c3nc4ccccc4c4nnc(C)n34)CC2)c1C,98% (inactive)
4,O=C(Cn1c(=O)n(-c2ccccc2)c(=O)c2sc3ccccc3c21)NC1CCCC1,138% (inactive)
5,Cc1cccc(-n2c(SCC(=O)Nc3ccc(C)c(C)c3)nc3n[nH]c(C)c3c2=N)c1,76% (inactive)
6,Cc1ccc(NC(=O)NC(C)c2c(-n3cccc3)sc(C)c2C)cc1F (stereo not given),74% (inactive)
7,CCc1ccccc1NC(=O)CN1CCC(NC(=O)NC2CCCCC2)CC1,102% (inactive)
8,COc1cc(Cl)c(C)cc1NC(=O)CNC(=O)Cn1ccc2ccccc2c1=O,65% (inactive)
9,COc1ccc(-n2c(-c3ccc(Cl)cc3)cc3c2CC(C)(C)CC3=O)c(OC)c1,3% (active)
10,CCCc1noc(-c2ccc(N3CCCCC3)c([N+](=O)[O-])c2)n1,77% (inactive)
11,COc1ccccc1OCc1nc(-c2cccc(C)c2)no1,0% (active)
12,Cc1ccc(-c2cc(C(=O)NCc3ccccc3)c3c(-c4ccc(C)cc4)[nH]nc3n2)cc1,75% (inactive)
13,O=C(C1CCCN(S(=O)(=O)c2ccc(Br)s2)C1)N1CCN(c2cccc(Cl)c2)CC1 (stereo not given),73% (inactive)
14,Brc1ccc(-c2nc(N3CCN(c4ccccc4)CC3)c3ccccc3n2)cc1,127% (inactive)
15,O=C(Cn1nc(-c2nccc3ccccc23)oc1=O)N1CCCc2ccccc21,103% (inactive)
16,CCc1ccc(-n2c(=O)c3c(C)c(C(=O)N(C)C)sc3n(CC(=O)Nc3cc(Cl)ccc3C)c2=O)cc1,129% (inactive)
17,O=C(Cn1nc(-c2ccccc2)c2c(c1=O)CCCC2)Nc1ccc(F)c(Cl)c1,44% (inactive)
18,CCOc1cc(Cl)c(S(=O)(=O)n2ccnc2)cc1Cl,74% (inactive)
19,CCOCCCNC(=O)c1ccc2c(=O)n(CCc3ccccc3)c(=O)[nH]c2c1,79% (inactive)
20,N#Cc1cc2cc3c(cc2nc1N1CCCN(C(=O)c2ccccc2)CC1)OCO3,103% (inactive)
21,O=C(CSc1nc2c([nH]c3ccccc32)c(=O)n1-c1ccccc1)N1CCCc2ccccc21,128% (inactive)
22,Cc1ccc2oc3c(c(=O)c2c1)C(c1cccc(O)c1)N(Cc1ccccc1Cl)C3=O (stereo not given),82% (inactive)
23,Cc1cc(C)cc(-n2c(SCC(=O)N3CCc4ccccc43)nc3c([nH]c4ccccc43)c2=O)c1,14% (active)
